PubChem BioAssay AID1963322 (National Center for Advancing Translational Sciences (NCATS), 2024)
Results filed as inconclusive are left out. Entries that show only a call come without a potency. The source made the active and inactive calls. The call rests on the fitted dose curve.

molecular target: cAMP-dependent protein kinase catalytic subunit alpha (Homo sapiens) (UniProt P17612); test: Protein Kinase A (PKA-HiBiT) SDR gain of signal screen; details: PKA-HiBiT structural dynamics response (SDR), luminescence gain of signal; series mostly up to 32.9 µM
Procedure, shortened: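 Gain of luminescent signal after Nano-Glo HiBiT detection (10 min, RT) was the read-out. Beforehand, compounds were incubated 30 min at room temperature in the dark with 10 nM final PKA-N-HiBiT, with H-89 as positive control.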

Structure (SMILES)	Potency
COc1cc(N2CCOCC2)ccc1Nc1ncc(Cl)c(Nc2ccccc2NS(C)(=O)=O)n1	1.34 µM (active)
Nc1ncccc1-c1nc2ccc(-c3ccccc3)nc2n1-c1ccc(C2(N)CCC2)cc1	inactive
CCN1C(=O)CNc2ncc(-c3ccc(-c4ncn[nH]4)nc3C)nc21	inactive
Cc1cc(-c2cc(O)ccc2Cl)cc2nnc(Nc3ccc(OCCN4CCCC4)cc3)nc12	inactive
COc1ccc2c(Oc3ccc(NC(=O)c4c(C)n(CC(C)(C)O)n(-c5ccccc5)c4=O)nc3)ccnc2c1	inactive
CSc1cccc(Nc2ncc3cc(-c4c(Cl)cccc4Cl)c(=O)n(C)c3n2)c1	inactive
CC(C)(NS(=O)(=O)c1ccc2c(Cl)cnc(N=C(N)N)c2c1)C(=O)O	inactive
O=C(O)C1(Cc2cccc(Nc3nccs3)n2)CCC(Oc2cccc(Cl)c2F)CC1 (centres undefined)	14.5 µM (active)
CCn1nc(C2CCN(C(=O)CCO)CC2)nc1-c1cnc(N)c(-c2nnc(C(C)(C)C)o2)n1	inactive
C=CC(=O)N1CCC(Oc2cc3c(Nc4ccc(Cl)c(Cl)c4F)ncnc3cc2OC)CC1	inactive
COc1cc(N2CCC(N3CCN(C)CC3)CC2)ccc1Nc1ncc(Cl)c(Nc2ccccc2P(C)(C)=O)n1	5.55 µM (active)
Cn1cc(-c2cc3c(N4CCN(c5ncc([C@@](C)(N)c6ccc(F)cc6)cn5)CC4)ncnn3c2)cn1	inactive
COc1ccc(CNC(=O)Nc2ncc([N+](=O)[O-])s2)cc1	inactive
O=C(c1cccc(Cl)c1F)N1CCN(Cc2cccc(Nc3nccs3)n2)CC1	inactive
